Experimental data taken from PubChem BioAssay (NCATS).
Values joined by “and” are separate entries in the source; they are usually repeats but may differ in a detail not shown here. Equal values may be shown once. Results filed as inconclusive are left out. Active and inactive are the calls of the source. Calls come from the whole dose curve; as a rule, active = well fitted curve in the direction sought with a large enough effect; inconclusive = small, poorly fitted or top-dose-only effect, or another doubt; inactive = no such curve, though single readings can be large; an effect the other way counts as inactive or inconclusive.

Experiments:
HEK293 = experiment: Cytotoxic Profiling of Annotated Libraries Using Quantitative High-Throughput Screening (AID 1296008); settings: Five cell lines viability, CellTiter-Glo ATP luminescence, 48-72 h; max response: active compounds read low; note: nearly all actives have a fitted effect of over 60% in size
Outline: (§1)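 Cells exposed to compounds for 48 or 72 hr at 37 degrees Celsius. Viability read as ATP-coupled luminescence with CellTiter-Glo after 10 min at room temperature.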

HaCat = experiment: as above; settings: Five cell lines viability, CellTiter-Glo ATP luminescence, 48-72 h; max response: active compounds read low
Outline: as §1

KB-3-1 = experiment: as above; settings: Five cell lines viability, CellTiter-Glo ATP luminescence, 48-72 h; max response: active compounds read low
Outline: as §1

NIH3T3 = experiment: as above; settings: Five cell lines viability, CellTiter-Glo ATP luminescence, 48-72 h; max response: active compounds read low
Outline: as §1

MCC-13 = experiment: qHTS assay to identify novel small-molecules to repurpose for Merkel cell carcinoma treatment (AID 1296009); settings: MCC and control cell lines, CellTiter-Glo viability, 72 h; series mostly up to 46 µM; note: nearly all actives have a fitted effect of over 60% in size
Outline: (§2)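 Dose-response viability screen; 72 hr exposure at 37 degree celsius; CellTiter-Glo added, 10 min room temperature, luminescence read; RLUs scaled between no-cell and DMSO wells.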

MKL-2 = experiment: as above; settings: MCC and control cell lines, CellTiter-Glo viability, 72 h; series mostly up to 46 µM
Outline: as §2

UISO = experiment: as above; settings: MCC and control cell lines, CellTiter-Glo viability, 72 h; series mostly up to 46 µM
Outline: as §2

WaGa = experiment: as above; settings: MCC and control cell lines, CellTiter-Glo viability, 72 h; series mostly up to 46 µM
Outline: as §2

C33A = experiment: Primary qHTS to identify gynecologic anti-cancer compounds using libraries of approved drugs and bioactive compounds (AID 1345084); settings: Gynecologic cancer cell panel viability, ATPlite luminescence, 48 h; series mostly up to 57.5 µM; note: nearly all actives have a fitted effect of over 55% in size
Outline: (§3)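 Measured: luminescence after ATPlite addition (15 min, RT). Exposure: 48 h, 37 C, 5% CO2.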

CAOV3 = experiment: as above; settings: Gynecologic cancer cell panel viability, ATPlite luminescence, 48 h; series mostly up to 57.5 µM
Outline: as §3

Es-2 = experiment: as above; settings: Gynecologic cancer cell panel viability, ATPlite luminescence, 48 h; series mostly up to 57.5 µM
Outline: as §3

Hek293T = experiment: as above; settings: Gynecologic cancer cell panel viability, ATPlite luminescence, 48 h, control line for the selectivity index; series mostly up to 57.5 µM
Outline: as §3

CASKI = experiment: as above; settings: Gynecologic cancer cell panel viability, ATPlite luminescence, 48 h; series mostly up to 57.5 µM
Outline: as §3

MKL-1 = experiment: qHTS assay to identify novel small-molecules to repurpose for Merkel cell carcinoma treatment (AID 1296009); settings: MCC and control cell lines, CellTiter-Glo viability, 72 h; series mostly up to 46 µM; note: nearly all actives have a fitted effect of over 60% in size
Outline: as §2

HeLa = experiment: Primary qHTS to identify gynecologic anti-cancer compounds using libraries of approved drugs and bioactive compounds (AID 1345084); settings: Gynecologic cancer cell panel viability, ATPlite luminescence, 48 h; series mostly up to 57.5 µM; note: nearly all actives have a fitted effect of over 55% in size
Outline: as §3

MCC-26 = experiment: qHTS assay to identify novel small-molecules to repurpose for Merkel cell carcinoma treatment (AID 1296009); settings: MCC and control cell lines, CellTiter-Glo viability, 72 h; series mostly up to 46 µM; note: nearly all actives have a fitted effect of over 60% in size
Outline: as §2
% is set by controls: 0 for no effect and ±100 for the full control effect; potency is the fitted concentration of half-maximal effect.

CC1=C(CO)C(=O)O[C@@H]([C@@H](C)[C@H]2CC[C@H]3[C@@H]4C[C@H]5O[C@]56[C@@H](O)C=CC(=O)[C@]6(C)[C@@H]4CC[C@]23C)C1
active: Potency (HEK293) 332 nM | Potency (HaCat) 2640 nM | Potency (KB-3-1) 1.05 µM | Potency (NIH3T3) 2.09 µM | Potency (MCC-13) 662 nM | Potency (MKL-2) 132 nM | Potency (UISO) 743 nM | Potency (WaGa) 264 nM

COc1cccc2nc(-c3cccs3)nc(NN3C(=O)C=C(C)C3=O)c12
active: Potency (HEK293) 418 nM and 517 nM | Potency (HaCat) 23500 nM | Potency (KB-3-1) 5.9 µM and 10.3 µM | Potency (NIH3T3) 1.48 µM and 820 nM | Potency (MCC-13) 2640 nM | Potency (MKL-2) 935 nM | Potency (C33A) 31600 nM | Potency (CAOV3) 15800 nM | Potency (Es-2) 2510 nM | Potency (Hek293T) 1410 nM

Cc1nc(N)ncc1-c1nc(N2CCOCC2)c2sc(C(C)(C)O)cc2n1
active: Potency (HEK293) 1.18 µM and 1.3 µM | Potency (HaCat) 41.8 nM and 130 nM | Potency (KB-3-1) 3.66 µM | Potency (NIH3T3) 1.87 µM and 920 nM | Potency (C33A) 1780 nM | Potency (CASKI) 501 nM | Potency (Hek293T) 3160 nM
inactive: Potency (MCC-13)

CC1(C)O[C@@H]2C[C@@H]3[C@H]4C[C@@H](F)C5=CC(=O)C=C[C@]5(C)[C@@]4(F)[C@@H](O)C[C@]3(C)[C@]2(C(=O)CO)O1
inactive: max response (HEK293) -3.12% | max response (HaCat) -6.44% | outcome (KB-3-1) | max response (NIH3T3) -12.4% | Potency (MCC-13) | Potency (MKL-1) | Potency (MKL-2) | Potency (UISO) | Potency (WaGa)

CCn1nnc2c(N3CCOCC3)nc(-c3ccc(NC(=O)Nc4ccc(C(=O)N5CCN(C)CC5)cc4)cc3)nc21
inactive: Potency (MCC-13) | Potency (C33A)
active: Potency (HEK293) 206 nM | Potency (HaCat) 662 nM and 1.16 µM | Potency (KB-3-1) 11.8 nM and 146 nM | Potency (NIH3T3) 0.517 µM | Potency (MKL-2) 10.5 nM | Potency (UISO) 33.2 nM | Potency (CASKI) 251 nM | Potency (Es-2) 1120 nM | Potency (Hek293T) 631 nM

COc1cc(Nc2ncc(F)c(Nc3ccc4c(n3)N(COP(=O)(O)O)C(=O)C(C)(C)O4)n2)cc(OC)c1OC
inactive: Potency (MCC-13) | Potency (MKL-1) | Potency (MKL-2) | Potency (UISO) | Potency (WaGa)
active: Potency (HEK293) 3.72 µM and 7.31 µM | Potency (HaCat) 4.69 µM and 4.61 µM | Potency (KB-3-1) 4.11 µM | Potency (NIH3T3) 2.06 µM | Potency (CASKI) 17800 nM | Potency (HeLa) 3550 nM

CC[C@@H]1C(=O)N(C)c2cnc(Nc3ccc(C(=O)NC4CCC(N5CCN(CC6CC6)CC5)CC4)cc3OC)nc2N1C(C)C (stereo partly specified)
active: Potency (HEK293) 26.4 nM and 20.6 nM and 13 nM | Potency (HaCat) 59 nM | Potency (KB-3-1) 11.8 nM and 4.6 nM | Potency (NIH3T3) 2.64 µM and 1.46 µM and 1.3 µM | Potency (MCC-13) 469 nM | Potency (MKL-1) 74.3 nM | Potency (MKL-2) 4180 nM | Potency (CASKI) 17800 nM | Potency (Es-2) 3980 nM

CC(NCc1ccc2c(c1)nc(NC(=O)c1ccc(-c3cn[nH]c3)s1)n2CC(C)(C)O)C(C)(C)C (stereo unspecified)
active: Potency (HEK293) 132 nM | Potency (HaCat) 743 nM | Potency (KB-3-1) 0.209 µM | Potency (NIH3T3) 0.59 µM | Potency (MCC-13) 2350 nM | Potency (MCC-26) 1480 nM | Potency (MKL-1) 332 nM | Potency (UISO) 1320 nM | Potency (WaGa) 526 nM

Cc1c(CN2CCN(S(C)(=O)=O)CC2)sc2c(N3CCOCC3)nc(-c3cnc(N)nc3)nc12
active: Potency (HEK293) 59 nM and 326 nM | Potency (HaCat) 41.8 nM | Potency (KB-3-1) 0.0833 µM | Potency (NIH3T3) 148 nM and 517 nM | Potency (MCC-26) 833 nM | Potency (MKL-2) 118 nM | Potency (UISO) 264 nM | Potency (C33A) 1580 nM | Potency (CASKI) 708 nM | Potency (HeLa) 2000 nM | Potency (Hek293T) 501 nM
